A selection: hits, their analogues and other compounds. The true share with any hit is near 21%.
Shiga inhibitor – A qHTS for Small Molecule Inhibitors of Shiga Toxin; Vero cells, Shiga toxin protein synthesis inhibition reporter; inhibition, % at 38.7 µM; 290,000 tested, 9.2% active; in the data active = inhibition mostly above about 28%, no sharp cut-off; inactive = mostly below about 43%; also: 0% is about no effect
Pf growth 48h – Primary qHTS for delayed death inhibitors of the malarial parasite plastid, 48 hour incubation. P. falciparum luciferase growth in erythrocytes, 48 h. Potency, µM (series often up to 28.7 µM), inactives show at the top dose activity change, negative = inhibition, hits mostly inhibitors. AID 504832, 2011. 310,000 tested, 5.9% active; also: potency is read from the fitted curve at half-maximal effect; % is scaled to controls: 0 for no effect and ±100 for the full control effect
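Growth was read as firefly luciferase luminescence after a 48 h, 37 C, 5% CO2 exposure of compounds to reporter-bearing P. falciparum cultures (0.1% parasitemia, 2% hematocrit final) in Albumax-supplemented RPMI 1640.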
Cycloheximide cs – Cycloheximide Counterscreen for Small Molecule Inhibitors of Shiga Toxin | cell reporter, cycloheximide protein synthesis inhibition counterscreen | AID 2314, 2010 | max response, % | 300,000 tested, 12% active; in the data active = max response mostly above about 13%, no sharp cut-off; inactive = mostly below about 14%; also: read at 38.3 µM for the half of the compounds with a filed dose; 0% is about no effect
SARS PLpro yeast – qHTS of Yeast-based Assay for SARS-CoV PLP; S. cerevisiae expressing SARS-CoV PLpro, growth rescue; Potency, µM (highest dose often 32.9 µM), for the others: at the highest dose activity, positive = growth rescue, usual class: activators; 330,000 tested, 0.19% active; calls by dose curve; also: potency is read from the fitted curve at half-maximal effect; 0% is about no effect; nearly all actives have a fitted effect of over 55% in size
NS1 inh – qHTS Assay for Inhibitors of Influenza NS1 Protein Function. Potency, µM (top dose mostly 46.1 µM), without a hit: top-dose activity, positive = more growth. 270,000 tested, 0.4% active. AID 2326, 2010; calls by dose curve; also: potency is read from the fitted curve at half-maximal effect; actives are rising curves; nearly all actives have a fitted effect of over 50% in size
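Compounds were scored for reversing the slow growth caused by influenza A NS1 in S. cerevisiae, measured by optical density at 600 nm. Assay medium contained 2% galactose at pH 6.0; NS1-free yeast of the same strain were the positive control.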
Pf growth 96h – Primary qHTS for delayed death inhibitors of the malarial parasite plastid, 96 hour incubation. Potency, µM (highest dose often 28.7 µM), inactives show at the highest dose activity change, negative = inhibition, actives largely listed as inhibitors. P. falciparum luciferase reporter growth, 96 h. 320,000 tested, 6.9% active. AID 504834, 2011; also: potency is read from the fitted curve at half-maximal effect; % is scaled to controls: 0 for no effect and ±100 for the full control effect
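P. falciparum expressing integrated firefly luciferase, in erythrocytes at 2% hematocrit, 0.05% parasitemia, incubated with compounds 96 h at 37 C, 5% CO2. Growth inhibition read as loss of luminescence; two-generation exposure targets delayed-death apicoplast inhibitors.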
Active calls of the source: *. Unless noted, calls follow the shape of the dose curve; as a rule, active = well fitted inhibition curve with a large enough effect; inconclusive = small, poorly fitted or top-dose-only effect, or another doubt; inactive = no such curve, though single readings can be large or run the other way.

CCCCC(=O)Nc1cccc(NC(=O)c2ccc3c(c2)OCO3)c1 was read as Shiga inhibitor 12, Pf growth 48h 8%, Cycloheximide cs 14*, SARS PLpro yeast 2%, NS1 inh -6% and Pf growth 96h 54%.
`COc1ccccc1C(=O)Nc1cccc(NC(=O)c2ccccc2C)c1` gave Shiga inhibitor 6, Pf growth 48h -31%, Cycloheximide cs 3, SARS PLpro yeast -12%, NS1 inh -38% and Pf growth 96h -24%.
Screening CC(C)(C)c1ccc(OCCC(=O)Nc2cccc(S(=O)(=O)N3CCCC3)c2)cc1 returned Pf growth 48h 10µM*, SARS PLpro yeast 3% and Pf growth 96h inconclusive.
Screening COc1cccc(-c2cc3nc(-c4ccccc4)cc(N4CCC5(CC4)OCCO5)n3n2)c1 returned Shiga inhibitor -5, Pf growth 48h 13µM*, Cycloheximide cs 1, SARS PLpro yeast -20%, NS1 inh -30% and Pf growth 96h -12%.
For NS(=O)(=O)c1ccc(NC(=O)c2ccccc2Cl)cc1 the results were Shiga inhibitor -7, Pf growth 48h 1%, Cycloheximide cs 1, SARS PLpro yeast 7% and NS1 inh 3%.
`Cc1cc(C)c(NC(=O)NC(=O)c2ccc(F)cc2)c(C)n1` gave Shiga inhibitor 34*, Pf growth 48h 64%, Cycloheximide cs 28*, SARS PLpro yeast 2% and NS1 inh 9%.
Screening Cn1c(SCC(=O)NC2CCCC2)nc2c(c1=O)SCC2 returned Shiga inhibitor -15, Pf growth 48h 6%, Cycloheximide cs -3, SARS PLpro yeast 4%, NS1 inh -7% and Pf growth 96h 14%.
For O=C1CC(c2ccco2)CC2=C1C(c1cccnc1)n1nc(C(F)(F)F)nc1N2 (stereo unspecified) the results were Shiga inhibitor -2 and Cycloheximide cs -6.
CC1Cc2cc(S(=O)(=O)CCC(=O)NCc3ccco3)ccc2N1C(=O)C1CC1 (stereo unspecified) was read as Shiga inhibitor -9, Pf growth 48h -10%, Cycloheximide cs -6, SARS PLpro yeast 21%, NS1 inh 7% and Pf growth 96h inconclusive.
For Nc1cc(N)nc(SCC(=O)Nc2ccc3c(c2)OCO3)n1 the results were Shiga inhibitor -1, Pf growth 48h 4%, Cycloheximide cs 6, SARS PLpro yeast 15%, NS1 inh 14% and Pf growth 96h -6%.
Screening Cc1cc(NC(=O)COC(=O)CCNS(=O)(=O)c2c(Cl)cccc2Cl)no1 returned Shiga inhibitor -13, Pf growth 48h 4%, Cycloheximide cs -3, SARS PLpro yeast 3% and Pf growth 96h 33%.
For COC(=O)c1ccc2c(=O)n(CCCN3CCCC3=O)c(=S)[nH]c2c1 the results were Shiga inhibitor -8, Pf growth 48h 12µM*, Cycloheximide cs -1, SARS PLpro yeast 0%, NS1 inh 2% and Pf growth 96h -19%.
For O=C(O)c1ccc(COc2ccccc2/C=C2\NC(=O)N(Cc3ccccc3)C2=O)cc1 the results were Shiga inhibitor -9, Pf growth 48h inconclusive, Cycloheximide cs 2, SARS PLpro yeast 0% and Pf growth 96h inconclusive.
`Cc1ccccc1N1CCN(S(=O)(=O)c2nnc(NC(=O)c3ccco3)s2)CC1` gave Shiga inhibitor -5, Pf growth 48h 10%, Cycloheximide cs -8, SARS PLpro yeast -11%, NS1 inh -17% and Pf growth 96h inconclusive.
Screening Cc1ccccc1NC(=O)Cn1nnc(-c2ccc(N3CCOCC3)cc2)n1 returned Shiga inhibitor 38, Pf growth 48h 126%, Cycloheximide cs 8, SARS PLpro yeast 1% and NS1 inh -5%.
Screening Cc1csc(NC(=O)CSc2nnc(-c3ccccc3)o2)n1 returned Shiga inhibitor 52*, Cycloheximide cs 28*, SARS PLpro yeast -4%, NS1 inh 8% and Pf growth 96h 80%.
CC1Cn2c(nnc2-c2cc3ccccc3cc2O)S1 (stereo unspecified) was read as Shiga inhibitor -7, Pf growth 48h 1.7µM*, Cycloheximide cs 8, SARS PLpro yeast 10% and NS1 inh 0%.
`Cc1ccc(NC2=NC(c3ccc(F)cc3)n3c(nc(C)cc3=O)N2)cc1` (stereo unspecified) gave Shiga inhibitor 15, Pf growth 48h inconclusive, Cycloheximide cs 1, SARS PLpro yeast 0%, NS1 inh -7% and Pf growth 96h inconclusive.
`CCn1c(C)[n+](CCOC(C)=O)c2cc(Cl)c(Cl)cc21` gave Shiga inhibitor 5, Pf growth 48h 2.3µM*, Cycloheximide cs -1, SARS PLpro yeast 0%, NS1 inh 1% and Pf growth 96h 34%.
`COc1ccc(NC(=S)NNC(=O)Cn2nc(C(F)F)cc2C(F)F)cc1` gave Shiga inhibitor -2, Pf growth 48h 3%, Cycloheximide cs -1, SARS PLpro yeast 11%, NS1 inh 5% and Pf growth 96h 2%.
Screening COc1cccc(/C=N/NC(=O)Cn2nc(C)c([N+](=O)[O-])c2C)c1O returned Shiga inhibitor -3, Pf growth 48h 12µM*, Cycloheximide cs -2, SARS PLpro yeast 16%, NS1 inh 22% and Pf growth 96h inconclusive.
`COCCCNC(=S)NNC(=O)Cn1nc(C)c(Br)c1C` gave Shiga inhibitor -7, Pf growth 48h 26%, Cycloheximide cs -2, SARS PLpro yeast 21%, NS1 inh -4% and Pf growth 96h 9.3µM*.
Screening CCn1cc(C(=O)NCc2ccccc2)c(=O)c2cc(F)c(N3CCN(C(=O)c4ccco4)CC3)cc21 returned Shiga inhibitor -8, Cycloheximide cs -5, SARS PLpro yeast 8%, NS1 inh 10% and Pf growth 96h 1.7µM*.
Screening CCCCc1ccc(NC(=O)C2CCCO2)cc1 (stereo unspecified) returned Shiga inhibitor 72*, Pf growth 48h -21%, Cycloheximide cs 55*, SARS PLpro yeast -6%, NS1 inh 1% and Pf growth 96h 159%.
For O=C(Cc1cccs1)Nc1cc(SCCO)cc([N+](=O)[O-])c1 the results were Shiga inhibitor -1, Pf growth 48h 9%, Cycloheximide cs -3, SARS PLpro yeast 18%, NS1 inh -4% and Pf growth 96h -36%.
`Cc1ccc(C)c(S(=O)(=O)N2CCN(C(C(=O)Nc3ccc(F)cc3)c3ccccc3)CC2)c1` (stereo unspecified) gave Shiga inhibitor -3, Pf growth 48h 13µM*, Cycloheximide cs 5, SARS PLpro yeast -9%, NS1 inh 13% and Pf growth 96h 54%.
`Cc1ccc(N2CCn3c2nc2c3c(=O)n(CCc3ccccc3)c(=O)n2C)cc1` gave NS1 inh -1%.

Bioassay records: PubChem, National Center for Advancing Translational Sciences (NCATS)
